According to ChEMBL document CHEMBL1157539, “Thousands of chemical starting points for antimalarial lead identification” (Nature, 2010):
Where “and” joins values, the source holds several entries; their conditions need not be identical. Equal entries are not always repeated.

Key:
Type in all cases: functional
Plasmodium falciparum [1] = assay: GSK_TCMDC: Inhibition of Plasmodium falciparum 3D7 in whole red blood cells, using parasite LDH activity as an index of growth. Test compounds present at 2uM
Plasmodium falciparum [2] = assay: GSK_TCMDC: Inhibition of Plasmodium falciparum Dd2 in whole red blood cells, using parasite LDH activity as an index of growth. Test compounds present at 2uM
HepG2 = assay: GSK_TCMDC: Percent inhibition of human HepG2 cell line. Test compounds present at 10uM.

SMILES | Inhibition (Plasmodium falciparum [1]) | Inhibition (Plasmodium falciparum [2]) | Inhibition (HepG2)
Cl.NC[C@H](CC1CCCCC1)NC(=O)c1ccc(-c2ccnc3[nH]ccc23)s1 | 98% | 4% | 39%
CCOC(=O)c1ccc(NC(=O)NC2CCN(CCCCCNC(=O)/C=C/c3ccc(Cl)c(Cl)c3)C2)cc1 (stereo not given) | 98% | 0% | 23%
CCOc1ccc2[nH]c(C)cc(=NN=Cc3ccc(Cl)cc3)c2c1 | 100% | 100% | 0%
COc1ccc(CNc2nc(NCc3ccccc3)c3cc(OC)c(OC)cc3n2)cc1OC | 100% | 99% | 24%
Cn1cncc1C(=O)Nc1cccc(-c2ccc(-c3nc4cc(C(F)(F)F)ccc4[nH]3)cc2)c1 | 97% | 98% | 4%
COc1ccc2nccc(N3CCN(CCNCc4ccc5c(n4)NC(=O)CS5)CC3)c2c1.Cl | 97% | 23% | 18%
Cc1[nH]c2cc(F)ccc2c(=O)c1Cc1ccc(Cl)cc1.Cc1[nH]c2cccc(F)c2c(=O)c1Cc1ccc(Cl)cc1 | 94% and 93% | 92% and 94% | 7% and 6%
CCNc1cc(C(=O)N[C@@H](Cc2ccccc2)[C@H](O)CNC2C3CC4CC(C3)CC2C4)cc(N2CCCCS2(=O)=O)c1.Cl (stereo not given in full) | 97% | 96% | 0%
Cl.N=C(N)NN=Cc1ccc2ccc3ccccc3c2c1 | 100% | 89% | 34%
CCCN(CCC)C(=O)c1cc(-c2cccc(C)c2)nc2ccccc12 | 86% | 59% | 17%
